# Shown are actives, neighbours in structure and some others; about 5.7% of the full set was active somewhere.
# PI4K2A inh: qHTS for small molecular inhibitors of PI4K2A; Phosphatidylinositol 4-kinase type 2-alpha (Homo sapiens), Q9BTU6; purified PI4K2A, ADP-Glo luminescence, 1 h; hits give low values; activity change, negative = inhibition, % at 76.9 µM; 420,000 compounds, 0.13% hits; AID 1346378, 2018; in the data active = activity change below about -50%; inconclusive = mostly about -30% to -49%;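 also: -100% = wells without enzyme as full effect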
# Target sequence (Q9BTU6 whole entry, looked up): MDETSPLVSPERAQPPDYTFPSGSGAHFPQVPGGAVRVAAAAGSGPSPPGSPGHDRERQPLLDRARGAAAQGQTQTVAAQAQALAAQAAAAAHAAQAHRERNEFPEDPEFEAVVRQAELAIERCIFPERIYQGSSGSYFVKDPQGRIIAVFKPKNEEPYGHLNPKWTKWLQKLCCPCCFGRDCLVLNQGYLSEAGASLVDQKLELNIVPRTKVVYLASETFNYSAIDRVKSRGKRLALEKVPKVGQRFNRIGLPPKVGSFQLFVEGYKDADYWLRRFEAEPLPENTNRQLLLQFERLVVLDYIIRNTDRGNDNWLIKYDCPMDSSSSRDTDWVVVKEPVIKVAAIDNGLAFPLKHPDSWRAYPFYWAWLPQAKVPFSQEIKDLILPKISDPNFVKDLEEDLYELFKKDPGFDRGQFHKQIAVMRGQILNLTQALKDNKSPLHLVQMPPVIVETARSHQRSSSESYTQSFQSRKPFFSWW
#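 Compounds are screened against recombinant PI4K2A using PI as substrate and ATP, the latter dispensed at 300 microM. Reactions run one hour at ambient temperature before ADP-Glo detection; full inhibition defined by wells lacking enzyme.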
# Giardia killer: Small Molecules that selectively kill Giardia lamblia: qHTS. activity change, % at 7.66 µM, hits read low. 340,000 compounds, 0.15% hits. Giardia lamblia trophozoite viability; in the data active = activity change below about -80%; inconclusive = between about -30% and that limit;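 also: parasites exposed to compound for two days anaerobically before the ATP read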
#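 Compounds were tested on trophozoites seeded at 100 cells/well and held 48 hrs at 37 deg C anaerobically. An ATP-based luminescent kit measured the remaining live cells.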
# Nrf2 inh: Nrf2 qHTS screen for inhibitors | A549 ARE-Fluc reporter, luciferase luminescence, 18-24 h | AID 504444, 2011 | 360,000 compounds, 2.1% hits | Potency, µM (highest dose often 46 µM), inactives show at the highest dose activity change, negative = inhibition, hits mostly inhibitors; also: potency is read from the fitted curve at half-maximal effect; nearly all actives have a fitted effect of over 60% in size
#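 Cells were seeded and rested 2 h, then exposed to compounds for 18-24 h. CellTiter-Fluor was read first as a viability measure. BugLite was added 15 min before the final luminescent read of ARE-luciferase activity in A549 cells.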
# KB-3-1 cytotox: qHTS assay for MDR1-selective chemotherapeutics: Primary screen using the parental adenocarcinoma cell KB-3-1. Potency, µM (series often up to 46.1 µM), hits mostly cytotoxic. KB-3-1 viability, CellTiter-Glo ATP luminescence, 72 h. 400,000 compounds, 1.4% hits; also: potency is read from the fitted curve at half-maximal effect; nearly all actives have a fitted effect of over 60% in size
#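 KB-3-1 cells, DMEM (no phenol red) + 10% FBS; compound by pin transfer, 72 h, 37 °C. Readout: CellTiter-Glo luminescence after 10 min. Data normalized, curve-fitted.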
# KB-V1 MDR tox: qHTS assay for MDR1-selective chemotherapeutics: Primary screen using the drug-selected MDR subline cells KB-V1; KB-V1 MDR cells viability, CellTiter-Glo, 72 h; 400,000 compounds, 3.4% hits; Potency, µM (top dose mostly 46.1 µM), usual class: cytotoxic; AID 1347076, 2019; also: potency is read from the fitted curve at half-maximal effect; nearly all actives have a fitted effect of over 60% in size
#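 Cytotoxicity toward P-gp-expressing KB-V1 cells was determined as loss of CellTiter-Glo luminescence after 72 h at 37 degrees C. Compounds were tested in quantitative HTS format across a concentration range, with curves fitted to normalized data.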
# A549 viability: Nrf2 qHTS screen for inhibitors: counterscreen for cytotoxicity. A549 ARE-Fluc cells, CellTiter-Fluor viability, 18-24 h. 390,000 compounds, 0.16% hits. Potency, µM (highest dose often 46 µM), for the others: at the top dose activity change, negative = cytotoxicity, actives largely listed as inhibitors; also: potency is read from the fitted curve at half-maximal effect
#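 A549 ARE_Fluc cells in 5% FBS OPTI-MEM were exposed to compounds in concentration-response for 18-24 h at 37 deg C. Viability was read by CellTiter-Fluor fluorescence (Ex 405/Em 525) after 30 min, before the luciferase read.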
# Active calls of the source: *; i = inactive; u = inconclusive; x = not tested or not shown. Unless noted, calls follow the shape of the dose curve; as a rule, active = well fitted curve in the direction sought with a large enough effect; inconclusive = small, poorly fitted or top-dose-only effect, or another doubt; inactive = no such curve, though single readings can be large; an effect the other way counts as inactive or inconclusive. Unless noted, % is scaled to controls: 0 for no effect and ±100 for the full control effect.
SMILES,PI4K2A inh,Giardia killer,Nrf2 inh,KB-3-1 cytotox,KB-V1 MDR tox,A549 viability
Cc1cc(C)cc(-n2cnc3cc(C(=O)NCCc4ccccc4)ccc32)c1,-13,x,x,x,x,-13%
COc1ccc(-n2c(C)cc(C(=O)COc3ccc(C)nc3[N+](=O)[O-])c2C)cc1,1,-81*,6%,u,u,2%
COCCCN1C(=O)[C@H](CC(=O)NCc2cccc3ccccc23)[C@]2(C(=O)OC)CCCCC=C12,4,x,x,x,x,x
COc1ccc(S(=O)(=O)N2CCC(C(=O)NC(C)c3ccccc3)CC2)cc1 (stereo not drawn),0,x,5%,i,i,-1%
COc1ccc(CNC(=O)O[C@H]2CC[C@@]34CCCN3C(=O)CCC[C@H]4[C@H]2C)cc1OC,5,x,x,x,x,x
COc1cc(-c2cnc3c(NC=O)cc(-c4ccc(S(C)(=O)=O)cc4)cn23)cc(OC)c1OC,0,x,x,u,i,x
COc1ccc(OC)c(-c2nn(-c3ccccc3)cc2C(=O)N2CCc3ccccc3C2)c1,0,-3,u,i,i,u
O=C(CCc1ccccc1)Nc1ncnc2c1C(c1ccccc1)c1c(ccc3ccccc13)O2 (stereo not drawn),x,x,4.6µM*,x,x,-7%
CCCCC(=O)NC(c1ccc(N(C)C)cc1)c1ccc2cccnc2c1O (stereo not drawn),6,-12,u,u,u,-9%
COC(=O)c1cn(NC(=O)Cc2ccc(Cl)cc2)c(=O)c2ccccc12,-4,12,9%,i,21µM*,-4%
COc1ccc(OC)c(-c2nnc3n2N=C(c2ccc(OC)c(OC4CCCC4)c2)CS3)c1,13,-1,18µM*,0.92µM*,4.6µM*,-18%
CC(=NNC(=S)N1CCN(C2CCCCCC2)CC1)c1ccccn1,22,4,18%,u,u,u
Cc1ccccc1CN1CCCCC(NC(=O)C(C)(C)C)C1=O (stereo not drawn),-4,x,x,x,x,x
CC(=O)Nc1ccccc1N(CC(O)Cn1c2ccccc2c2ccccc21)S(=O)(=O)c1ccc(C)cc1 (stereo not drawn),7,11,26µM*,i,u,-22%
CC(CCNC(=O)c1ccccc1)(CCNC(=O)c1ccccc1)[N+](=O)[O-],-1,5,10%,i,15µM*,19%
CC1CCCCN1S(=O)(=O)c1ccc(C(=O)Nc2nnc(C3CC3)o2)cc1 (stereo not drawn),-1,6,13µM*,u,u,-16%
CCn1c(CNC(=O)COc2ccc(C(C)C)cc2)nnc1SCC(=O)Nc1ccccc1C(C)C,8,-1,16µM*,i,u,-22%
CCN1/C(=C/C=C/c2oc3ccc(-c4ccccc4)cc3[n+]2CC)Oc2ccc(-c3ccccc3)cc21,4,-20,5.8µM*,9.2µM*,15µM*,15µM*
O=C(CN1CCN(Cc2ccccc2)CC1)Nc1cccc(C(F)(F)F)c1,-2,-8,u,i,16µM*,-5%
O=C(c1ccc(S(=O)(=O)Nc2cccc(C(F)(F)F)c2)cc1)N1CCN(c2ccccc2O)CC1,-10,12,u,u,21µM*,-3%
CCOC(=O)N1CCN(/[N+]([O-])=N/Oc2ccc([N+](=O)[O-])cc2[N+](=O)[O-])CC1,14,-12,u,x,x,u
O=C(CCSc1nnc(-c2ccncc2)o1)Nc1ccc(Cl)cc1,-1,28,-21%,i,i,1%
Cc1noc(C)c1COc1cccc(C(=O)Nc2ccc3c(c2)OCO3)c1,2,1,11%,u,u,-5%
c1cc(CSc2nnc(-c3ccc4c(c3)OCO4)o2)ccn1,2,0,u,i,23µM*,8%
Cc1cc(C)c(OCCNCc2ccccc2)c(C)c1,-18,7,-4%,i,i,-6%
SMILES,PI4K2A inh,Giardia killer,Nrf2 inh,KB-3-1 cytotox,KB-V1 MDR tox,A549 viability
O=c1cc(C(F)(F)F)[nH]c2c(C(F)(F)F)cccc12,2,-22,18µM*,i,u,u
Cc1noc2ncnc(N3CCCC(C(=O)NCCC(C)C)C3)c12 (stereo not drawn),-3,x,23µM*,i,u,0%
CCOc1ccc(-n2c(C)nc3cc(C(=O)NCc4ccc5c(c4)OCO5)ccc32)cc1,-1,5,-17%,u,13µM*,4%
Cn1cnnc1SC1c2cccc3cccc(c23)C1NS(=O)(=O)c1ccccc1 (stereo not drawn),-2,0,7%,i,i,-2%
COc1ccc(C)cc1S(=O)(=O)n1cnc2ccccc21,1,27,7%,5.2µM*,u,-1%
CCOc1cccc(C(=O)Nc2nc(-c3ccc(S(=O)(=O)N4CCOCC4)cc3)cs2)c1,6,-9,x,i,i,0%
O=C(NCc1ccc(F)cc1)c1cccc(S(=O)(=O)N2CCCC2)c1,5,8,x,i,23µM*,12%
COc1ccccc1N1CCN(S(=O)(=O)c2ccc(F)cc2)CC1,1,-10,-1%,i,13µM*,7%
COc1ccc(C2=NOC(COc3ccc4c(C)cc(=O)oc4c3)C2)c(OC)c1 (stereo not drawn),2,19,-24%,5.8µM*,15µM*,u
COc1cccc(/C=N/NC(=O)C(=O)N/N=C/c2cccc(OC)c2O)c1O,-4,5,-14%,u,i,-10%
O=C(CN1C(=O)C2(SCC(=O)N2c2cccc(Cl)c2)c2ccccc21)NCCc1ccccc1 (stereo not drawn),1,x,-60%,15µM*,i,u
Cc1c(C(=O)N/N=C/c2ccccc2)[nH]c2ccc(Cl)cc12,2,11,12%,u,i,1%
Cc1ccc(S(=O)(=O)N2CCOCC2)cc1C(=O)NCCN1C(=O)S/C(=C\c2ccccc2Cl)C1=O,3,4,u,u,u,-1%
Cc1cnc(C(=O)NCc2ccc(Cl)cc2Cl)cn1,3,6,-5%,i,u,3%
CN(c1ccccc1)S(=O)(=O)c1cccc(NC(=O)c2ccc(Cl)c([N+](=O)[O-])c2)c1,4,-6,-10%,21µM*,16µM*,6%
O=c1c2ccccc2ncn1CCCSc1ccc(Cl)cc1,2,8,17%,i,i,11%
O=C(C1CCCN(S(=O)(=O)c2ccccc2[N+](=O)[O-])C1)N1CCCC1 (stereo not drawn),4,-2,2%,i,12µM*,1%
CCOc1ccc(NC(=O)C2CC(=O)NC(=Nc3ccc(Cl)c(Cl)c3)S2)cc1 (stereo not drawn),-1,x,2%,i,i,0%
CCOC(=O)Nc1ccc(S(=O)(=O)N2CCC(C)CC2)cc1,0,-2,-2%,i,21µM*,0%

# Screening data as filed in PubChem.
